Compound activity: PubChem BioAssay, Broad Institute
BJeLR viab HTS – lowers viability of BJeLR cells. BJeLR fibroblasts viability, CellTiterGlo ATP luminescence, 48 h; HRASV12, hTERT and SV40 LT/ST transformed. viability loss activity score, % (concentration not given with the values). actives 0.64% (n = 30,000). AID 2275; in the data active = viability loss activity score above about 50%;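 note: higher score means fewer live cells and less ATP luminescence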
Shh pathway inh – Sonic Hedgehog pathway inhibition; Shh-LIGHT2 Gli-luciferase reporter, 30 h; inhibition, % (no concentration beside the values); actives 2.1% (n = 22,000);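 active = mean inhibition across valid replicates above about 65%, limit read from the data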;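 note: pathway switched on by Shh-conditioned medium diluted 1 in 25 in low serum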
Each line names hits and unclear results; the compound was inactive in the other large screens. The entries come from a sample that favours hits as a whole.

C[C@@H]1CCCCO[C@@H](CN(C)C(=O)CCC(F)(F)F)[C@@H](C)CN([C@H](C)CO)C(=O)c2cc(NC(=O)CCCN(C)C)ccc2O1	none (no result: BJeLR viab HTS)
O=C(c1ccc(CSc2nc3ccncc3n2Cc2ccc(F)cc2)cc1)N1CCCCC1	none (no result: Shh pathway inh)
CC(C)NC(=O)N(C)C[C@@H]1Oc2c(NC(=O)c3nc4ccccc4s3)cccc2C(=O)N([C@@H](C)CO)C[C@@H]1C	none
CCOC(=O)c1cn(CC(=O)Nc2ccccc2)nn1	none (no result: Shh pathway inh)
Cc1[nH]c2ccccc2c1Sc1ccccc1	Shh pathway inh 71
CCCN(CCC)S(=O)(=O)c1ccc(C(=O)Nc2ccc3sc(SC)nc3c2)cc1	none (no result: Shh pathway inh)
CCCc1nn(C)c2c(=O)[nH]c(-c3cc(S(=O)(=O)N4CCN(C)CC4)ccc3OCC)nc12	none
Cc1ccc(OCc2n[nH]c(=S)n2-c2ccccc2)cc1C	none
COc1ccc(S(=O)(=O)Nc2ccc3c(c2)C(=O)N([C@H](C)CO)C[C@H](C)[C@@H](CN(C)C(=O)Nc2ccc(F)cc2)OCCCC[C@@H](C)O3)cc1	Shh pathway inh 74 (no result: BJeLR viab HTS)
C[C@H](CO)N1C[C@H](C)[C@@H](CN(C)Cc2ccc(-c3ccccc3)cc2)Oc2ccc(NC(=O)Cc3ccccc3)cc2C1=O	none (no result: Shh pathway inh)
C[C@H](CO)N1C[C@H](C)[C@H](CN(C)Cc2ccc(Cl)c(Cl)c2)Oc2c(NS(=O)(=O)c3ccccc3)cccc2C1=O	Shh pathway inh 82.2
Cc1nn(-c2ccccc2)c(Cl)c1C1N(Cc2ccccc2)CCN1Cc1ccccc1	none (no result: Shh pathway inh)
CCOc1ccc2nc(N3CCCCC3)sc2c1	none (no result: Shh pathway inh)
CCC(C)[C@H]1C(=O)O[C@H](C(C)C)C(=O)N(C)[C@@H](C(C)C)C(=O)O[C@H](C(C)C)C(=O)N(C)[C@@H](C(C)C)C(=O)O[C@H](CC(C)C)C(=O)N1C (some centres not stated)	BJeLR viab HTS 79, Shh pathway inh 106
CC(C)n1cnc2c(Nc3cccc(Cl)c3)nc(NCCO)nc21	Shh pathway inh 75
O=C1NCN(c2ccccc2)C12CCN(CCCC(c1ccc(F)cc1)c1ccc(F)cc1)CC2	Shh pathway inh 84
C[C@H](CO)N1C[C@H](C)[C@H](CN(C)S(=O)(=O)c2ccc(Cl)cc2)Oc2c(NC(=O)c3ccncc3)cccc2C1=O	Shh pathway inh 111
C[C@@H]1CN([C@H](C)CO)C(=O)c2cccc(NC(=O)c3ccc(-c4nccs4)cc3)c2O[C@@H]1CN(C)Cc1ccc(Oc2ccccc2)cc1	Shh pathway inh 71
Cc1nc2ccccc2c(=O)n1/N=C/c1ccsc1	none (no result: Shh pathway inh)
C[C@@H]1CN([C@H](C)CO)C(=O)c2cc(NS(C)(=O)=O)ccc2O[C@H]1CN(C)S(=O)(=O)c1ccccc1	none
Oc1c(C(Nc2cccc(Cl)c2)c2cccnc2)ccc2cccnc12 (configuration not stated)	Shh pathway inh 75
C[C@H](CO)N1C[C@H](C)[C@@H](CN(C)Cc2ccncc2)Oc2c(NC(=O)c3cnccn3)cccc2C1=O	Shh pathway inh 70
CCOc1ccc(-n2c(SCc3ccccc3)nnc2-c2cccnc2)cc1	none (no result: Shh pathway inh)
O/N=C/c1ccc(Cl)s1	none (no result: Shh pathway inh)
CCOc1ccc(-c2nc3ccc(-c4nc5ccc(N6CCN(C)CC6)cc5[nH]4)cc3[nH]2)cc1	BJeLR viab HTS 126
Cc1cccc(COc2ccc3c(C)cc(=O)oc3c2)c1	none (no result: Shh pathway inh)
COc1ccc(NC(=O)N(C)C[C@H]2OCCCC[C@@H](C)Oc3ccc(NS(=O)(=O)c4ccc(F)cc4)cc3C(=O)N([C@H](C)CO)C[C@@H]2C)cc1	none (no result: BJeLR viab HTS)
CC(Cc1c[nH]c2ccccc12)NC(=O)c1ccco1 (configuration not stated)	none (no result: Shh pathway inh)
C[C@@H]1O[C@@H](O[C@H]2[C@H](O)[C@@H](O[C@@H]3O[C@H](CO)[C@@H](O)[C@H](O[C@@H]4O[C@H](CO)[C@@H](O)[C@H](O)[C@H]4O)[C@H]3O)[C@H](O[C@H]3CC[C@@]4(C)C(=CC[C@@H]5C4CC[C@@]4(C)C5C[C@@H]5O[C@]6(CC[C@@](C)(CO[C@@H]7O[C@H](CO)[C@@H](O)[C@H](O)[C@H]7O)O6)[C@@H](C)[C@@H]54)C3)O[C@@H]2CO)[C@H](O)[C@H](O)[C@H]1O (some centres not stated)	BJeLR viab HTS inconclusive, Shh pathway inh 70
CSc1ccc2nnc(-c3ccc(F)cc3)n2n1	none (no result: Shh pathway inh)
S=C(NCc1ccccc1)c1ccccn1	none (no result: Shh pathway inh)
CCCCN1C(=O)[C@H]2Cc3c([nH]c4ccccc34)[C@H](c3ccc(OC)cc3)N2C1=O	Shh pathway inh 79
O=C(c1ccc(CS(=O)c2ccc(Cl)cc2)o1)N1CCCC1 (configuration not stated)	none (no result: Shh pathway inh)
O=C(CSCn1nnc2c(=O)[nH]c(Cc3ccc(F)cc3)nc21)Nc1ccc(F)cc1	none (no result: Shh pathway inh)
Cc1cc(I)ccc1-n1[nH]c(C(F)(F)F)cc1=O	none (no result: Shh pathway inh)
COC(=O)c1cc(C)cc(O)c1C(=O)c1c(O)cccc1O	none (no result: BJeLR viab HTS)
C=C1C(=O)O[C@H]2C1[C@H](OC(=O)/C(C)=C/CO)C/C(C)=C\CC[C@@]1(CO)OC21 (some centres not stated)	none
COc1ccc(NC(=O)CSc2cn(Cc3ccc(Cl)cc3)c3ccccc23)cc1	none (no result: Shh pathway inh)
COC(=O)CN(Cc1ccccc1)S(=O)(=O)c1ccc(C)cc1	none (no result: Shh pathway inh)
